Results reported in PubChem BioAssay (NCI).
This is part of a sample that, as a whole, favours compounds with a hit. Of some 83,000 tested, about 20% had one in any assay.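 Cells were grown in 96-well plates and exposed to the test compound at a single concentration for 48 hours; results are reported as percent growth, with values below 10 considered active.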 Calls of active or inactive are those of the source.

How the values were obtained:
Assay in all cases: NCI-60 one-dose screen, 48 h (100 = growth as untreated, 0 = no growth, -100 = all killed)
Details in all cases: 10 µM unless noted
SR leukemia = system: SR leukemia
RPMI-8226 leukemia = system: RPMI-8226 leukemia
OVCAR-8 ovarian = system: OVCAR-8 ovarian
OVCAR-5 ovarian = system: OVCAR-5 ovarian
OVCAR-4 ovarian = system: OVCAR-4 ovarian
SK-OV-3 ovarian = system: SK-OV-3 ovarian
IGROV1 ovarian = system: IGROV1 ovarian
OVCAR-3 ovarian = system: OVCAR-3 ovarian
HS 578T breast = system: HS 578T breast
NCI/ADR-RES ovarian = system: NCI/ADR-RES ovarian
T-47D breast = system: T-47D breast
BT-549 breast = system: BT-549 breast
MDA-MB-435 melanoma = system: MDA-MB-435 melanoma
SW-620 colon = system: SW-620 colon
MCF7 breast = system: MCF7 breast
HCT-116 colon = system: HCT-116 colon
HCC-2998 colon = system: HCC-2998 colon
KM12 colon = system: KM12 colon
MDA-MB-468 breast = system: MDA-MB-468 breast

Measured: growth

COc1ccc(-c2cc(C)nc3[nH]c(=O)sc23)cc1
inactive: SR leukemia 75.5% | RPMI-8226 leukemia 69.4% | OVCAR-8 ovarian 63.5% | OVCAR-5 ovarian 80.4% | SK-OV-3 ovarian 55.9% | IGROV1 ovarian 62.5% | OVCAR-3 ovarian 67.1% | HS 578T breast 48.2% | NCI/ADR-RES ovarian 62.4% | BT-549 breast 58.9% | MDA-MB-435 melanoma 78.7% | SW-620 colon 98.1% | MCF7 breast 83.8% | HCT-116 colon 52.1% | HCC-2998 colon 84.2% | KM12 colon 81.3% | MDA-MB-468 breast 76%
active: OVCAR-4 ovarian 2.45% | T-47D breast -15.1%

CCCCCCCCc1ccc(C(=O)Nc2cccc(O)c2)cc1
inactive: SR leukemia 29.8% | RPMI-8226 leukemia 35% | OVCAR-8 ovarian 83% | OVCAR-5 ovarian 100% | OVCAR-4 ovarian 78.8% | SK-OV-3 ovarian 109% | IGROV1 ovarian 85.6% | OVCAR-3 ovarian 91.2% | HS 578T breast 81.4% | NCI/ADR-RES ovarian 59% | T-47D breast 67.7% | BT-549 breast 51.2% | MDA-MB-435 melanoma 50.5% | SW-620 colon 93.5% | MCF7 breast 60.3% | HCT-116 colon 65% | HCC-2998 colon 109% | KM12 colon 54.3% | MDA-MB-468 breast 90.9%

CC1=C(C)C(=O)C(NCCN2CCOCC2)=C(Br)C1=O
active: OVCAR-5 ovarian 4% | OVCAR-4 ovarian -67.4% | OVCAR-3 ovarian -26.9% | T-47D breast -58.6% | MDA-MB-435 melanoma -87.5% | HCT-116 colon -75.5% | MDA-MB-468 breast -96.2%
inactive: SR leukemia 55.9% | RPMI-8226 leukemia 58.6% | OVCAR-8 ovarian 16.3% | SK-OV-3 ovarian 87.5% | IGROV1 ovarian 31.4% | HS 578T breast 60.4% | NCI/ADR-RES ovarian 86.4% | BT-549 breast 87.4% | SW-620 colon 32.7% | MCF7 breast 10.3% | HCC-2998 colon 101% | KM12 colon 94.2%

Cc1ccc(C2CC(c3ccc(NC(=O)Nc4ccccc4)cc3)=NN2c2ccc(S(C)(=O)=O)cc2)cc1 (stereo not given)
inactive: SR leukemia 15.5% | OVCAR-4 ovarian 17.6% | SK-OV-3 ovarian 26.8% | HS 578T breast 21.3% | T-47D breast 11.9%
active: RPMI-8226 leukemia -0.47% | OVCAR-8 ovarian 7.91% | OVCAR-5 ovarian -51.3% | IGROV1 ovarian -28.1% | OVCAR-3 ovarian -2.63% | NCI/ADR-RES ovarian -35.3% | BT-549 breast -32.8% | MDA-MB-435 melanoma -7.07% | SW-620 colon -42.6% | MCF7 breast -34.3% | HCT-116 colon -36.5% | HCC-2998 colon -80.7% | KM12 colon -2.32% | MDA-MB-468 breast -1.05%

OC1CCC(Cn2c(C(F)(F)F)cc3c(Cl)ncnc32)CC1 (stereo not given)
active: SR leukemia -58.9% | OVCAR-8 ovarian -4.04% | OVCAR-4 ovarian -19.9% | IGROV1 ovarian -85.7% | OVCAR-3 ovarian -25.1% | HS 578T breast -35.7% | BT-549 breast -37.7% | MDA-MB-435 melanoma 8.29% | HCT-116 colon 1.57% | HCC-2998 colon -94% | MDA-MB-468 breast 9.1%
inactive: RPMI-8226 leukemia 84.9% | OVCAR-5 ovarian 94.6% | SK-OV-3 ovarian 57.7% | NCI/ADR-RES ovarian 51.8% | T-47D breast 82% | SW-620 colon 38.8% | MCF7 breast 91% | KM12 colon 86.5%

CCc1ccc(SC2c3cc(OC)ccc3Oc3nc(N)c(C#N)c(N)c32)cc1 (stereo not given)
active: SR leukemia -62% | RPMI-8226 leukemia -15.6% | OVCAR-8 ovarian 0.0543% | OVCAR-5 ovarian -4.3% | OVCAR-4 ovarian -13.3% | SK-OV-3 ovarian -23.3% | IGROV1 ovarian -69.6% | OVCAR-3 ovarian -48.3% | HS 578T breast -40.5% | NCI/ADR-RES ovarian 0.784% | T-47D breast -52% | BT-549 breast -67.8% | MDA-MB-435 melanoma -22.1% | SW-620 colon -42.9% | MCF7 breast -45.4% | HCT-116 colon -96% | HCC-2998 colon -48.3% | KM12 colon -17.7% | MDA-MB-468 breast -78.8%

NS(=O)(=O)c1cccc(Nc2nc(SCC(=O)c3ccc(F)cc3)nc3ccccc23)c1
active: SR leukemia 8.61% | RPMI-8226 leukemia -2.61% | OVCAR-3 ovarian 0.387% | HS 578T breast 7.8% | T-47D breast -7.28% | BT-549 breast -5.16% | MDA-MB-435 melanoma -18% | MCF7 breast 2.1% | HCT-116 colon 5.03% | KM12 colon -1.98% | MDA-MB-468 breast -9.09%
inactive: OVCAR-8 ovarian 16.4% | OVCAR-5 ovarian 45.1% | OVCAR-4 ovarian 15.6% | SK-OV-3 ovarian 38.3% | IGROV1 ovarian 13.9% | NCI/ADR-RES ovarian 26.7% | SW-620 colon 27.4% | HCC-2998 colon 16%

COc1ccc(C(=O)C[n+]2cccc3c4ccccc4ccc32)cc1
active: MDA-MB-468 breast 2.93%
inactive: SR leukemia 34.4% | RPMI-8226 leukemia 25.2% | OVCAR-8 ovarian 25.9% | OVCAR-5 ovarian 58.3% | OVCAR-4 ovarian 33.4% | SK-OV-3 ovarian 50.1% | IGROV1 ovarian 67.4% | OVCAR-3 ovarian 51.7% | HS 578T breast 58.9% | NCI/ADR-RES ovarian 97.7% | T-47D breast 38.2% | BT-549 breast 33.2% | MDA-MB-435 melanoma 37.5% | SW-620 colon 36.4% | MCF7 breast 18.1% | HCT-116 colon 29.8% | HCC-2998 colon 48.5% | KM12 colon 34.9%

CN1CCN(C(=O)CCN(C(=O)Oc2cc3c(c4ccccc24)[C@H](CCl)CN3C(=O)c2cc3cc(OCCCN4CCC4)ccc3[nH]2)[C@H]2CCSSC2)CC1
active: SR leukemia -17.2% | RPMI-8226 leukemia -39.8% | OVCAR-8 ovarian -64.4% | OVCAR-5 ovarian -88.8% | OVCAR-4 ovarian -30.2% | SK-OV-3 ovarian -12.4% | IGROV1 ovarian -51.5% | OVCAR-3 ovarian -71.7% | HS 578T breast -9.25% | NCI/ADR-RES ovarian -46.7% | T-47D breast -40.9% | BT-549 breast -68.3% | MDA-MB-435 melanoma -37.1% | SW-620 colon -54.2% | MCF7 breast -67.4% | HCT-116 colon -42.7% | HCC-2998 colon -91.2% | KM12 colon -63.3% | MDA-MB-468 breast -82.9%

Cc1ccc(C(C)C)cc1Oc1cccc(-c2c(-c3ccc(C(F)(F)F)cc3)ncn2C2CCNCC2)n1
active: SR leukemia -75.5% | RPMI-8226 leukemia -59% | OVCAR-8 ovarian -66.9% | OVCAR-5 ovarian -69.5% | OVCAR-4 ovarian -89% | SK-OV-3 ovarian -93.7% | IGROV1 ovarian -91.5% | OVCAR-3 ovarian -69.2% | HS 578T breast -63.1% | NCI/ADR-RES ovarian -83% | T-47D breast -83.6% | BT-549 breast -98.6% | MDA-MB-435 melanoma -93.4% | SW-620 colon -85.5% | MCF7 breast -85.3% | HCT-116 colon -94.3% | HCC-2998 colon -85.4% | KM12 colon -79.5% | MDA-MB-468 breast -90.3%

Cc1ccc(C2CC(c3ccc(NC(=O)Nc4ccccc4)cc3)=NN2c2ccc(S(N)(=O)=O)cc2)cc1 (stereo not given)
active: SR leukemia -12.7% | RPMI-8226 leukemia -11.5% | OVCAR-8 ovarian -46.2% | OVCAR-5 ovarian -95.4% | OVCAR-4 ovarian -87.6% | SK-OV-3 ovarian -77.6% | IGROV1 ovarian -93.5% | OVCAR-3 ovarian -75.8% | HS 578T breast -28.7% | NCI/ADR-RES ovarian -66.9% | T-47D breast -74.7% | BT-549 breast -79.6% | MDA-MB-435 melanoma -91.8% | SW-620 colon -83.4% | MCF7 breast -82.4% | HCT-116 colon -74.4% | HCC-2998 colon -75.4% | KM12 colon -50% | MDA-MB-468 breast -93.4%

O=C(Nc1ccc(S(=O)(=O)N2CCCCC2)cc1)C(Cl)Cl
inactive: SR leukemia 95.7% | RPMI-8226 leukemia 110% | OVCAR-8 ovarian 111% | OVCAR-5 ovarian 127% | OVCAR-4 ovarian 104% | SK-OV-3 ovarian 118% | IGROV1 ovarian 135% | OVCAR-3 ovarian 114% | HS 578T breast 119% | NCI/ADR-RES ovarian 114% | T-47D breast 101% | BT-549 breast 124% | MDA-MB-435 melanoma 109% | SW-620 colon 109% | MCF7 breast 101% | HCT-116 colon 105% | HCC-2998 colon 124% | KM12 colon 104% | MDA-MB-468 breast 118%

COc1cc(CNC(=O)C[C@H](C)CCC=C(C)C)ccc1OCc1cn(-c2ccccc2Cl)nn1
inactive: SR leukemia 48.5% | RPMI-8226 leukemia 47.6% | OVCAR-8 ovarian 49.8% | OVCAR-5 ovarian 93.1% | OVCAR-4 ovarian 33.3% | SK-OV-3 ovarian 83% | IGROV1 ovarian 87.1% | OVCAR-3 ovarian 83.6% | HS 578T breast 81% | NCI/ADR-RES ovarian 24% | BT-549 breast 28.2% | MDA-MB-435 melanoma 66.5% | SW-620 colon 80.2% | MCF7 breast 40.6% | HCT-116 colon 49.7% | HCC-2998 colon 91.9% | KM12 colon 63% | MDA-MB-468 breast 28.5%
active: T-47D breast 9.14%

COc1ccc(C(=O)c2c(N)c(C#N)cn2-c2ccc([N+](=O)[O-])cc2)cc1
inactive: SR leukemia 94.5% | RPMI-8226 leukemia 108% | OVCAR-8 ovarian 88.5% | OVCAR-5 ovarian 107% | OVCAR-4 ovarian 101% | SK-OV-3 ovarian 93.9% | IGROV1 ovarian 109% | OVCAR-3 ovarian 122% | HS 578T breast 95.2% | NCI/ADR-RES ovarian 98.2% | T-47D breast 90.1% | BT-549 breast 113% | MDA-MB-435 melanoma 81.1% | SW-620 colon 105% | MCF7 breast 95.1% | HCT-116 colon 106% | HCC-2998 colon 101% | KM12 colon 105% | MDA-MB-468 breast 109%

Cc1ccc2c(c1)/C(=C/C(=O)c1cc3ccccc3oc1=O)C(=O)N2
inactive: RPMI-8226 leukemia 36.7% | OVCAR-8 ovarian 54.9% | OVCAR-5 ovarian 77.4% | OVCAR-4 ovarian 53.9% | SK-OV-3 ovarian 100% | IGROV1 ovarian 102% | HS 578T breast 78% | NCI/ADR-RES ovarian 65.9% | T-47D breast 72.8% | BT-549 breast 68.8% | MDA-MB-435 melanoma 75.5% | MCF7 breast 55.9% | HCT-116 colon 18.9% | HCC-2998 colon 106% | KM12 colon 86.9%
active: SR leukemia 6.51% | OVCAR-3 ovarian -0.742% | SW-620 colon -94.7% | MDA-MB-468 breast -69.3%
